VDR inhibitor = blocks the human vitamin D receptor; P11473; VDR-SRC2-3 peptide fluorescence polarization, 2 h; Potency, µM, for the others: max response, negative = inhibition, usual class: inhibitors; actives 0.93% (n = 400,000); AID 504847
Target sequence (P11473 whole entry, looked up): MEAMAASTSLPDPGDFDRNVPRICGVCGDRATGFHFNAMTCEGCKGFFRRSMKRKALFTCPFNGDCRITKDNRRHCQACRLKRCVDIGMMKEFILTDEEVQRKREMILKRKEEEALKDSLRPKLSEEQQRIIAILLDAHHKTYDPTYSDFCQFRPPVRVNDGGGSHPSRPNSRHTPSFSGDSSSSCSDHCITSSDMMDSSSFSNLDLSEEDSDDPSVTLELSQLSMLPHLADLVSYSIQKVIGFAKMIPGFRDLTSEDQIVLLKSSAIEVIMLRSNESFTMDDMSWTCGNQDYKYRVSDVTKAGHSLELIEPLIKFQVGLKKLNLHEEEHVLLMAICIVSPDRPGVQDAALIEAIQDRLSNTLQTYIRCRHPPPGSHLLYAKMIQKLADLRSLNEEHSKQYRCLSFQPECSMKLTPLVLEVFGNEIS
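Signal is fluorescence polarization, reporting how far test compounds block the interaction of VDR with the SRC2-3 coregulator peptide after a 2 h room-temperature incubation.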
PLK1 PBD inh = inhibitors of human PLK1 polo-box domain binding; P53350; Plk1 PBD binding of FITC phosphopeptide, fluorescence polarization; Potency, µM, for the others: max response, negative = inhibition, usual class: inhibitors; actives 2.8% (n = 360,000); AID 720504; also: series mostly up to about 57 µM; nearly all actives have a fitted effect of over 65% in size
KAT2A inh = GCN5L2 (KAT2A) acetyltransferase inhibition; GCN5L2 HAT assay, ThioGlo1 CoA-SH fluorescence; Q92830; actives 0.21% (n = 390,000); Potency, µM (doses to about 58.9 µM), for inactives: at the highest dose activity change, negative = inhibition, actives largely listed as inhibitors
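qHTS, 1536-well. 20nM enzyme, pH 7.5 HEPES/EDTA/Tween-20 buffer; 15 min compound preinc., RT. Start: 75uM H3(1-25), 70uM AcCoA, 50uM ThioGlo1. Read Ex340/Em540 at t=0 (autofluorescence flag) and t=20 min.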
DT40 TDP1 no CPT = qHTS for Inhibitors of human tyrosyl-DNA phosphodiesterase 1 (TDP1): qHTS in cells in absence of CPT. DT40 Tdp1-/- hTDP1 cells, no CPT, ATP luminescence, 48 h. Potency, µM (titrated, usually from 46.2 µM), inactives show top-dose activity change, negative = growth inhibition, usual class: inhibitors. actives 15% (n = 420,000); also: nearly all actives have a fitted effect of over 55% in size
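Chicken DT40 Tdp1-/- cells complemented with human TDP1, screened without camptothecin (DMSO vehicle only), 400 cells/well. Compounds pin-transferred, cells incubated at 37 °C for at least 48 hr. Growth read as ATP-dependent luminescence (CellTiter-Glo, 30 min at RT).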
TDP1 inh = inhibitors of human tyrosyl-DNA phosphodiesterase TDP1 | actives 0.28% (n = 350,000) | Q9NUW8 | Potency, µM (titrated, usually from 130 µM), without a hit: top-dose activity change, negative = inhibition, most hits filed as inhibitors | recombinant TDP1, AlphaScreen DNA substrate cleavage; also: nearly all actives have a fitted effect of over 40% in size
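AlphaScreen read-out: signal falls as enzyme removes the 3' tyrosine-FITC from a 5'-biotinylated DNA oligo (15 nM, 5 min, RT). Enzyme was E. coli-made recombinant Tdp1 at 1 nM, exposed to compound for 15 min beforehand; beads 10 ug/ml, 10 min.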
TDP1 cell CPT = growth inhibition of DT40 Tdp1-/-;hTDP1 cells with camptothecin (screen for TDP1 inhibitors). chicken DT40 Tdp1-/-;hTDP1 cells + 20 nM CPT, ATP luminescence, 48 h. Potency, µM (top dose mostly 46.2 µM), for the others: top-dose activity change, negative = growth inhibition, hits mostly inhibitors. actives 12% (n = 420,000); also: nearly all actives have a fitted effect of over 55% in size
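Chicken DT40 Tdp1-/- cells complemented with human TDP1, 400 cells/well, exposed to compounds plus 20 nM camptothecin for at least 48 h at 37 C; viability read as ATP content by CellTiter-Glo luminescence.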
Active calls of the source: *; ? = inconclusive; / = no result shown; ! = a repeat was not active; [ ] = remark or other dose. A selection: hits, their analogues and other compounds. The true share with any hit is near 18%. Calls follow the shape of the dose curve; as a rule, active = well fitted curve in the direction sought with a large enough effect; inconclusive = small, poorly fitted or top-dose-only effect, or another doubt; inactive = no such curve, though single readings can be large; an effect the other way counts as inactive or inconclusive. % is scaled to controls: 0 for no effect and ±100 for the full control effect; potency is read from the fitted curve at half-maximal effect.

SMILES	VDR inhibitor	PLK1 PBD inh	KAT2A inh	DT40 TDP1 no CPT	TDP1 inh	TDP1 cell CPT
O=C1c2ccccc2C(=O)N1c1cccc2ncccc12	/	/	/	/	2%	/
O=C(NCCc1ccccc1)[C@@H]1CC=C[C@@H]2CCN(C3CCCCC3)C(=O)[C@@H]21	5%	-11%	/	?	/	20µM*!
CCc1nnc(NC(=O)CSc2nccn2-c2cc(C)cc(C)c2)s1	-15%	-15%	-3%	16µM*	5%	23µM*
Brc1ccc(C2=Nn3c(Cn4nnc5ccccc54)nnc3SC2)cc1	?	12µM*	-20%	?	7%	?
Cc1cc(C)n(CCCNC(=O)c2ccc3c(c2)NC(=O)CS3)n1	-15%	3%	-14%	-5%	4%	-1%
Cc1ccc2c(c1)C(=O)C(=O)N2c1ccc(Cl)cc1	-7%	-1%	3%	?	1%	?
CCCCN(C(=O)CSc1nn(-c2ccc(F)cc2)c(=S)s1)c1c(N)n(CCCC)c(=O)[nH]c1=O	-4%	-18%	1%	29µM*	2%	?
COc1cc(C2CC(=O)Nc3c2c(=O)n(C)c(=O)n3C)cc(OC)c1OC (stereo not given)	7%	/	-6%	4%	-4%	4%
COc1cc(/C=C/C(=O)N(Cc2ccccc2)c2ccccn2)cc(OC)c1OC	?	?	-6%	29µM*	3%	?
NS(=O)(=O)c1cnccc1NCCc1ccccc1	0%	-5%	/	1%	/	9%
COc1ccc(-c2oc(NC(=O)CCl)c(C#N)c2-c2ccc(OC)cc2)cc1	-19%	-23%	0%	5.2µM*	9%	6.5µM*
Cc1ccc(C2(C)NC(=O)N(CC(=O)Nc3ccc(-c4nc5ccc(C)cc5s4)cc3)C2=O)cc1 (stereo not given)	-15%	3%	-6%	10µM*	4%	?
O=C(NNC(=O)c1ccc(SCC2CCCO2)c([N+](=O)[O-])c1)c1ccc(F)cc1 (stereo not given)	1%	0%	2%	20µM*	5%	?
CSc1ncccc1C(=O)Nc1nc2ccc(Oc3ccccc3)cc2s1	-3%	-4%	0%	?	3%	21µM*
Cc1n[nH]c(=O)c2c(NC(=O)CSc3nncs3)oc(C)c12	4%	-6%	1%	-5%	/	0%
CCN1C(=O)[C@H]2[C@@H](c3ccc(OC)cc3)N[C@]3(CCCN(Cc4ccc(OC)cc4)C3=O)[C@H]2C1=O	/	-5%	/	-10%	/	-10%
CCOc1ccc(NC(=O)Cn2c(CCC(=O)O)ccc2-c2ccc(C)cc2)cc1	9%	/	-9%	?	7%	-17%
C[C@H](CO)N1C[C@H](C)[C@@H](CN(C)C(=O)Nc2ccc3c(c2)OCO3)Oc2ccc(NC(=O)Cn3cnnn3)cc2C1=O	-7%	-9%	-2%	-8%	-1%	-6%
CCOC(=O)C(C)Oc1cccc2c(=O)n(CC(=O)NCCc3ccccc3)ccc12 (stereo not given)	7%	-7%	-2%	18%	/	-15%
CC(=O)Oc1c(Br)cc(N(C(C)=O)S(=O)(=O)c2ccccc2)c2ccccc12	-6%	27µM*	-9%	6.5µM*	/	?
Cc1ccc(S(=O)(=O)n2nc(C)c(C#N)c2N)cc1	?	27µM*	-7%	?	8%	-29%
NC1(C(=O)O)CCCCC1	-6%	/	-6%	/	/	/
CCC1CN(C(=O)N2CCC(C(=O)NCCN(C)C)CC2)c2ccccc2O1 (stereo not given)	7%	/	-4%	-7%	5%	2%
CCOc1ccc(NC(=O)CSc2ccc(-c3ccccn3)nn2)cc1	-20%	-9%	-4%	?	5%	?
COC(=O)c1ccc(NC(=O)CC2C(=O)N(c3ccc(F)cc3)C(=O)N2Cc2ccc(OC)cc2)cc1 (stereo not given)	11%	/	-7%	18µM*	8%	?
SMILES	VDR inhibitor	PLK1 PBD inh	KAT2A inh	DT40 TDP1 no CPT	TDP1 inh	TDP1 cell CPT
COc1ccc(-c2nc3cnc(N4CCN(C)CC4)nc3n(CCc3ccccc3)c2=O)cc1	-1%	/	-9%	-2%	/	1%
O=C(CSc1cccc[n+]1[O-])c1ccc(Cl)s1	-10%	-21%	3%	1.3µM*	0%	0.73µM*
CCOC(=O)c1cc(OCc2csc(-c3ccccc3)n2)cc(C(=O)OCC)c1	/	/	/	-27%	/	-27%
CN(C)c1ccc(N=Cc2cccc3ccccc23)cc1	/	/	/	4µM*	/	4.5µM*
CC(=O)NS(=O)(=O)c1ccc(NC(=O)c2ccc(S(=O)(=O)N3CCCC3)cc2)cc1	3%	0%	-2%	-3%	-1%[56.1 µM]	-1%
CC(=O)N1CCN(c2ccc(Nc3ncnc4c3oc3ccccc34)cc2)CC1	-4%	-8%	-17%	10µM*	-2%	15µM*
COc1ccc(CN(Cc2nc3ccccc3c(=O)[nH]2)C(=O)C(C)(C)C)cc1	2%	0%	-11%	?	2%	?
CCOc1ccc(CCNC(=O)c2cc3c(s2)-c2c(C)cccc2OC3)cc1	-1%	/	2%	-28%	-5%	-21%
CC(C)c1ccccc1-n1c(SCc2cc(=O)oc3ccc4ccccc4c23)nnc1-c1cccnc1	-17%	?	-24%	15µM*	3%	?
O=C(NCCc1ccccc1)c1ccc2c(=O)[nH]c3c(C(=O)NCC4CCCO4)sc(=S)n3c2c1 (stereo not given)	79µM*	30µM*	?	?	10%	?
Cc1ccccc1NC(=O)Cn1c(=O)oc2cc(Br)ccc21	5%	/	-11%	13µM*	5%	?
O=C1OC(/C=C/c2ccc(Cl)cc2Cl)=NC/1=C\c1cccs1	-2%	-25%	-8%	-26%	5%	?
O=C(CN1C(=O)NC(c2ccc(F)cc2)C1=O)NC1CCCCC1 (stereo not given)	5%	1%	-3%	-5%	2%	2%
CC(C)NC(=S)Nc1c(N)[nH]c(=O)[nH]c1=O	5%	-6%	1%	13%	0%	-9%
Cc1cc(C)n(-c2nc3c(c(=O)[nH]c(=O)n3C)n2CCc2ccccc2)n1	-9%	30µM*	-4%	?	5%	?
COc1cccc(NC(=O)CSc2ncc(S(=O)(=O)c3ccccc3)c(=O)[nH]2)c1	-29%	27µM*	0%	?	1%	?
Cc1c(C(=O)N2CCN(S(=O)(=O)c3ccccc3)CC2)oc2ccc(Br)cc12	9%	3%	-10%	?	0%	-9%
Cc1ccc(C)c(NS(=O)(=O)c2cc(C(=O)NCCSC3CCCCC3)ccc2C)c1	-12%	-1%	3%	23µM*	2%	?
OC[C@@H]1CN(Cc2ccc(Cl)cc2)C[C@H](n2cnc3c(NCc4ccc(F)cc4)ncnc32)O1	/	-3%	/	18µM*	/	18µM*

High-throughput results (PubChem BioAssay)
